# Pol beta inh: blocks human DNA polymerase beta activity | AID 485314 | Pol beta primer extension/strand displacement, fluorescence kinetic | P06746 | Potency, µM (top dose mostly 114 µM), inactives show at the highest dose activity change, negative = inhibition, usual class: inhibitors | actives 1.3% (n = 340,000); further: potency means the concentration at half of the fitted maximal effect; on the % scale 0 is the no-effect control and ±100 the full control effect
#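 Pol beta (10 nM) was preincubated with compound for 15 min at room temperature. The reaction was then started with 50 nM substrate and read immediately and after a further 10 min at room temperature.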
# Pol iota inh: DNA polymerase iota (human) inhibition | Q9UNA4 | Pol iota fluorescent replication assay, 10 min | Potency, µM (series often up to 115 µM), for the others: top-dose activity, negative = inhibition, hits mostly inhibitors | actives 1% (n = 390,000) | AID 588590; further: potency means the concentration at half of the fitted maximal effect
#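 Fluorescent replication assay read twice, at 0 min and 10 min after adding 50 nM (final) substrate. Enzyme (10 nM) and compounds were first incubated 15 min at room temperature; enzyme-free buffer wells were negative controls.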
# PI5P4Ka inh: inhibitors of human PI5P4K alpha. AID 652105. actives 1.2% (n = 330,000). PI5P4Kalpha enzyme, ADP-Glo luminescence, 60 min; hits give low values. max response, %. P48426; active means max response of -50% or lower; inconclusive means between -30% and -50%; inactive means -30% or higher; further: value at the top dose of about 77 µM; on the % scale 0 is the no-effect control and ±100 the full control effect
#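 Controls without substrate or without enzyme flank wells where PI5P4Kalpha converts substrate using 5 microM ATP (final). Incubation lasts 60 minutes at room temperature; ADP formed is read by ADP-Glo luminescence.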
# POLK inh: blocks human DNA polymerase kappa activity; Q9UBT6; purified Pol kappa, fluorescent DNA synthesis assay, 10 min; Potency, µM (doses to about 107 µM), inactives show top-dose activity, negative = inhibition, most hits filed as inhibitors; actives 0.53% (n = 400,000); AID 588579; further: potency means the concentration at half of the fitted maximal effect; on the % scale 0 is the no-effect control and ±100 the full control effect
#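 Activity was followed as the change in fluorescence between reads at 0 and 10 min after starting the reaction with 50 nM substrate. Beforehand, 10 nM polymerase had been preincubated with compound for 15 min at room temperature.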
# Pol eta inh: DNA polymerase eta (human) inhibition | Q9Y253 | recombinant Pol eta, fluorescent DNA replication assay | Potency, µM (series often up to 114 µM), for the others: at the top dose activity change, negative = inhibition, most hits filed as inhibitors | actives 1.2% (n = 390,000); further: potency means the concentration at half of the fitted maximal effect; on the % scale 0 is the no-effect control and ±100 the full control effect
# Target sequence (Q9Y253 whole entry, looked up): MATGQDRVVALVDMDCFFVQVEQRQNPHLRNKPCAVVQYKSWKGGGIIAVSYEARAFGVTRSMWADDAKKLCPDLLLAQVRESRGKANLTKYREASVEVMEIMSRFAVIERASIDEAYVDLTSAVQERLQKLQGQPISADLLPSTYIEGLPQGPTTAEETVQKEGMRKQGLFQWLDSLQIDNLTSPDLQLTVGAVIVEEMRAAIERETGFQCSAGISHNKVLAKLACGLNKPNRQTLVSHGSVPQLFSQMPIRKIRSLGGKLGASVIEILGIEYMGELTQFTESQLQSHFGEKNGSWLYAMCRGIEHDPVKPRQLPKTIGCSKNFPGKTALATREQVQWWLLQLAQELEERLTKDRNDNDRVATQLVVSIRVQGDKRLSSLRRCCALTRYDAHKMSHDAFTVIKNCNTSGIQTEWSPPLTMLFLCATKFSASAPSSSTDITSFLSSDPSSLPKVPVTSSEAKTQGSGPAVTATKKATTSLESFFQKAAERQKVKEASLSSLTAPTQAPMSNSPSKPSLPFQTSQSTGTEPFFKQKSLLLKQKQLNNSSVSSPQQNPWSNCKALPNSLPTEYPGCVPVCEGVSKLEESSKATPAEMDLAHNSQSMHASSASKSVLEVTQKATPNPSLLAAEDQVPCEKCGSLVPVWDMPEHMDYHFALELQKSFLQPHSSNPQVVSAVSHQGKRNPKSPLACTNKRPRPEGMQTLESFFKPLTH
#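 Pol eta (10 nM) was preincubated with compounds for 15 min at room temperature, after which fluorescent replication substrate (50 nM final) was added to start the reaction. Fluorescence was read kinetically at 0 and 10 min.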
# WRN inhibitor: WRN helicase (human) inhibition; actives 0.46% (n = 360,000); Potency, µM (top dose mostly 114 µM), for the others: top-dose activity change, negative = inhibition, most hits filed as inhibitors; WRN helicase unwinding, fluorescent forked duplex, kinetic; Q14191; further: potency means the concentration at half of the fitted maximal effect; on the % scale 0 is the no-effect control and ±100 the full control effect; nearly all actives have a fitted effect of over 55% in size
#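 WRN at 20 nM final preincubated with compound 15 min at room temperature; reaction started with 100 nM fluorophore/quencher forked duplex oligonucleotide and 2 mM ATP final. Unwinding followed kinetically by red fluorescence (ex 525, em 598 nm).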
# Starred values were filed as active, the others as inactive; ? = inconclusive; / = no result shown; ! = not active in a repeat; [ ] = remark or other dose. An excerpt weighted towards active compounds, which were near 2.8% of everything screened. Unless noted, the call rests on the fitted dose curve; in most records, active means well fitted curve in the direction sought with a large enough effect; inconclusive means small, poorly fitted or top-dose-only effect, or another doubt; inactive means no such curve, though single readings can be large; an effect the other way counts as inactive or inconclusive.
SMILES,Pol beta inh,Pol iota inh,PI5P4Ka inh,POLK inh,Pol eta inh,WRN inhibitor
CCn1c(C)c(C)c2cc(C(=O)NCCCN3CCCCCC3)ccc21,5.1%,89.1µM*,-10.3,-12.0%,-6.4%,-1.5%[11.6 µM]
O=C(O)/C=C\c1ccc(O)c(O)c1,/,/,/,-4.7%[12 µM],/,/
C=C(CC[C@]12OC(C(=O)O)C(O)(C(=O)O)C(C(=O)O)(O1)C(OC(=O)/C=C/[C@@H](C)C[C@@H](C)CC)C2O)[C@@H](OC(C)=O)[C@H](C)Cc1ccccc1 (stereo partly specified),/,?,/,79.4µM*,/,/
O=c1ccc2cc3c([nH]c4ccc(Br)cc43)oc-2c1O,10µM*,/,/,/,/,/
COc1ccc(N(C)S(=O)(=O)c2c(C)[nH]c(=O)[nH]c2=O)c(OC)c1,3.5%,89.1µM*,-0.8,-6.8%,-12.9%,-2.4%
O=C(Nc1ccc(S(=O)(=O)N2CCCCC2)cc1)C1CC(=O)N(c2ccc(Cl)cc2)C1 (stereo unspecified),?,126.0%,3.0,-12.8%,-17.0%,-7.6%
COc1ccc2cc(C(=O)Nc3ccccc3)sc(=O)c2c1OC,22.4µM*,18.1%,7.7,?,?,-35.1%
CC(=O)Nc1ccc(S(=O)(=O)NCCCN2CCN(Cc3ccccc3)CC2)cc1Cl,3.1%,92.6%,6.6,0.2%,-18.9%,-34.2%
COc1ccc(OC)c(NC(=O)CSc2nc(-c3ccccc3C)nc3cc(=O)[nH]n23)c1,4.1%,11.0%,/,-3.4%,-22.5%,/
Cc1cc(C)n(-c2ccc(C(=O)OCC(=O)c3ccc(Br)s3)cc2)n1,?,?,?,?,?,-7.5%
COc1cccc(CNC(=O)CSc2ccc(-c3sc(-c4ccccc4)nc3C)nn2)c1,0.9%,12.4%,/,-22.3%,-17.7%,/
COc1cc2c(NC3CCN(C)CC3)nc(N3CCCCC3)nc2cc1OCCOCCN(C)C,/,50.1µM*,/,-29.3%,/,/
S=c1[nH]c2ccc(Cl)cc2s1,9.0%,-0.9%,-75.1*,-15.6%,3.2%,-2.0%
O=C1CC(c2ccco2)Sc2nc3ccccc3n21 (stereo unspecified),-2.1%,20µM*,?,50.1µM*,7.5%,?
CN(C)S(=O)(=O)c1ccc(C(=O)OCc2nnc(-c3ccccc3)o2)cc1,-0.3%,62.8%,4.7,4.4%,-12.4%,4.3%
N#CC(=Cc1ccc(O)c(O)c1)C(=O)NCc1ccccc1,/,70.8µM*,/,-29.2%,/,/
Cc1ccc(NC(=O)CN2C(=O)N/C(=C/c3ccc(N4CCOCC4)cc3)C2=O)cc1,-6.8%,38.9%,1.3,-2.9%,-14.7%,-29.0%[57.1 µM]
O=C(O)c1cc(N/N=C/c2ccc3c(c2)OCO3)ccc1Cl,32.6%,21.1%,-53.1*,-14.7%,-4.6%,-22.3%[57.1 µM]
COC(=O)c1cccc(NC(=O)CC2C(=O)NCCN2C(=O)Nc2cc(C)cc(C)c2)c1 (stereo unspecified),27.7%,47.4%,10.6,-11.5%,-16.8%,-0.6%
O=C(/C=C/c1ccc(Cl)cc1)c1cccnc1,6.4%,?,-1.6,-0.8%,-8.9%,?
CC(=O)c1ccc(-c2cnc3c(NC=O)cc(-c4cccc(C(=O)N(C)C)c4)cn23)cc1,/,/,-59.1*,/,/,27.6%
O=C(NCCCN1CCCC1=O)c1ccc2c(=O)n(Cc3ccco3)c(=S)[nH]c2c1,31.6µM*,?,?,1.8%,-7.2%,-6.8%
O=C(Nc1ccc2nc(-c3cccs3)c(-c3cccs3)nc2c1)N1CCCC1,/,47.5%,/,3.2%,/,/
COc1cccc(/C=C/c2[nH]c(=O)[nH]c(=O)c2[N+](=O)[O-])c1O,31.7%,11.2µM*,-89.6*,-17.2%,50.1µM*,-9.8%[11.6 µM]
O=C(COC(=O)c1ccc(S(=O)(=O)NCc2ccco2)cc1)NCc1ccccc1,/,?,-15.7,?,-13.8%,-8.6%
SMILES,Pol beta inh,Pol iota inh,PI5P4Ka inh,POLK inh,Pol eta inh,WRN inhibitor
Cc1cc(C)nc(SSc2nc(C)cc(C)n2)n1,?,?,?,2.8%,-13.3%,5.4%
Cn1c(N)c(S(=O)(=O)NCc2ccc(F)cc2)c(=O)n(C)c1=O,-28.0%,3.7%,-8.9,-19.5%,-2.6%,-11.6%
CC(NC(=O)C(=O)NN=C1CCCC1)c1ccccc1 (stereo unspecified),32.1%,41.2%,6.2,8.7%,0.3%,4.0%
CSc1nc(=O)[nH]nc1Sc1ccccc1,/,/,2.4,/,44.7µM*,-5.0%[11.6 µM]
CC[C@H](C)C(C(=O)N1CCN(C(=O)OC(C)(C)C)CC1)n1cc(C(Cc2ccc(O)cc2)NC(=O)OC(C)(C)C)nn1 (stereo partly specified),20.1%,5.6%,15.0,18.3%,-16.4%,8.4%
C[C@@H]1C(=O)N(S(=O)(=O)c2ccccc2[N+](=O)[O-])[C@H]1c1ccc(-c2ccccc2)cc1,/,-29.5%,/,-3.7%,/,/
O=C(CCl)c1ccc2[nH]c(=O)oc2c1,-20.6%,?,-23.3,-22.8%,44.7µM*,-12.3%[11.6 µM]
CC(C)(C)C1CCc2[nH]nc(C(=O)O)c2C1 (stereo unspecified),3.6%,-6.4%,-4.3,-8.2%,-2.1%,-2.3%
COc1ccc(-c2cc(NC=O)c3ncc(-c4cccc(C(C)=O)c4)n3c2)cc1,/,/,-27.5,/,/,-8.0%
O=C(CN1C(=O)NC2(CCOc3ccccc32)C1=O)c1ccc[nH]1 (stereo unspecified),/,39.8µM*,?,-18.8%,?,-10.5%
C/C(=N\Nc1nc(-c2ccc(C)cc2C)cs1)c1cc2ccccc2oc1=O,22.4µM*,0.9%,-21.1,-7.2%,-9.0%,-14.3%
COc1ccc(-c2cc(=O)c3c(O)cc(O)c(-c4cc(-c5cc(=O)c6c(O)cc(OC)cc6o5)ccc4OC)c3o2)cc1,/,/,/,6.7%[60.1 µM],/,/
O=C(N/N=C/c1cccc(O)c1)c1ccc(NC(=O)C2CCCCC2)cc1,31.6µM*,?,0.7,-14.7%,4.9%,-16.2%
CCOC(=O)C1=C(OCc2ccc(Cl)cc2)C2C=C(C)C=CC2N=C1 (stereo unspecified),44.7µM*,-11.9%,-6.7,-5.0%,-4.3%,-20.8%
C#CCSc1nsc(SCC#C)c1C#N,44.7µM*,20µM*,/,?,17.8µM*,50.1µM*
CN(C)c1ccc(C=Nc2ccccc2C(N)=O)cc1,-3.7%,89.1µM*,-3.8,-11.4%,-2.7%,-4.2%
O=C(O)CP(=O)(O)O,1.1%,12.6µM*!,0.1,7.9%[60.1 µM],-3.6%,0.0%
CC(C)n1cc(/C=N/Nc2ccc(Cl)c(C(=O)O)c2)c2ccccc21,31.6µM*,/,/,/,/,/
CC(=O)OCC(=O)[C@@]12OC(C)(C)O[C@@H]1C[C@H]1[C@H]3C[C@H](F)C4=CC(=O)C=C[C@@]4(C)[C@]3(F)[C@H](O)C[C@@]12C,/,/,/,-8.0%[19.4 µM],/,/
c1ccc(CCNc2ccnc3cc4ccccc4cc23)cc1,22.4µM*,80.9%,3.8,-13.7%,-20.7%,-19.4%
Cc1ccc(NC(=O)CSc2nc(-c3ccc(C(C)(C)C)cc3)nc3cc(=O)[nH]n23)cc1C,?,4.2%,/,-10.0%,-8.2%,/
COc1ccc(CN2CCN(C(=O)C3CCC(CNS(=O)(=O)c4ccccc4)CC3)CC2)c(OC)c1OC (stereo unspecified),-7.7%,17.9%,8.0,-1.8%,-7.4%,-4.2%

# Bioassay records as filed in PubChem BioAssay.
